# Test results as given in PubChem BioAssay (EPA / NIEHS).
# Records with an inconclusive call do not appear. Active and inactive are the calls of the source. The calls were made as follows: active = hit-call score of the fitted dose curve at least 0.9, where 1 is the maximum; inconclusive = response in the unintended direction; inactive = score below 0.9.
# Read-out: ABC Transporter (ABCB1), ABCB1 (gene 5243)
# Assay: CLD_ABCB1_6hr: CellzDirect (CLD) Gene Expression Assay for ABC Transporter (ABCB1) at 6 hours (AID 2283659);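 also: hits raise ABCB1 transcript above the DMSO vehicle baseline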
# Procedure: CLD_6hr is a cell-based, multiplexed-readout assay that uses hepatocyte, a human liver primary cell, with measurements taken at 6 hours after chemical dosing in a 96-well plate.CLD_ABCB1_6hr is one of 16 assay component(s) measured or calculated from the CLD_6hr assay. It is designed to make measurements of mRNA induction, a form of inducible reporter, as detected with chemiluminescence signals by Quantitative Nuclease Protection Assay (qNPA) technology.Data from the assay component CLD_ABCB1_6hr was analyzed at the endpoint, CLD_ABCB1_6hr, in the positive analysis fitting direction relative to DMSO as the negative control and baseline of activity. Using a type of inducible reporter, gain-of-signal activity can be used to understand changes in the reporter gene as they relate to the gene ABCB1. Furthermore, this assay endpoint can be referred to as a primary readout. To generalize the intended target to other relatable targets, this assay endpoint is annotated to the transporter intended target family, where subfamily is ABC transporter.
# Human hepatocyte cultures were treated daily for two consecutive days with fresh dosing solutions containing appropriate concentrations of the 320 ToxCast chemicals (chemical identities were blinded to CellzDirect and other ToxCast collaborators), vehicle control (0.2% DMSO), and positive control inducers as summarized in Table 1. Due to the large number of treatment groups and chemicals examined, the ToxCast chemicals were divided into two groups (spanning two independent cultures of hepatocytes from separate donor preparations (Hu778: ToxCast plates 1 and 2; Hu776: ToxCast plates 3 and 4). Each preparation of human hepatocyte cultures was treated with respective vehicle control, medium only control, set of six positive controls/reference chemicals for the five hepatic receptor pathways, and a subset of eight of the ToxCast chemicals (indoxacarb, pyrithiobac-sodium, norflurazon, cyhalofop-butyl, methomyl, thiram, acetochlor, and propiconazole). These replicate data, coupled with internal replicates designed within the blinded ToxCast chemical library, provided additional data to evaluate interindividual differences between hepatocyte preparations and their potential impact on chemical profiles.Cell morphology and integrity were evaluated using phase-contrast microscopy as an indicator of hepatocyte cell health (Tyson & Green, 1987). Cultures for each treatment group (i.e., media, vehicle [0.2% DMSO], positive control inducers [multiple concentrations], and the ToxCast chemicals [multiple concentrations]) were observed and cell morphology was assessed relative to vehicle control cultures at each harvest time point (0, 6, 24, or 48 h). […] Images were evaluated at the conclusion of the study to assess changes in cell integrity and account for the effects of chemical exposure on uncharacteristic changes in concentration-dependent gene expression profiles. The results from these determinations of apparent cytotoxicity were annotated (yes/no) alongside the corresponding qNPA data for reference.At the conclusion of each treatment period, hepatocyte cultures (96-well) were washed with 1 volume of HBSS, lysed by addition of 25 ul ArrayPlate lysis buffer (HTG, Tucson, AZ), and 70 ul/well of Denaturation Oil, denatured by incubation at 95C for 10 min, and frozen at approximately -70C until analysis by nuclease protection assay (qNPA) (Roberts et al., 2007). For qNPA analysis, cell lysates were thawed at 50C for approximately 30 min, qNPA probes were added, and samples were incubated at 95C for 10 min to begin the detection process by denaturing the target RNA, dissociating the duplexes and secondary structure hybridization. At the conclusion of the hybridization period, S1 nuclease reagent was added to each sample to digest all nonprotected nucleotides at 50C for 60-90 min. […]
row,SMILES,outcome
1,N#CN,inactive
2,Oc1cc(Cl)ccc1Oc1ccc(Cl)cc1Cl,inactive
3,O=C(O)C(F)(F)C(F)(F)C(F)(F)C(F)(F)C(F)(F)C(F)(F)C(F)(F)F,inactive
4,COP(=S)(OC)Oc1ccc([N+](=O)[O-])cc1,inactive
5,COP(=O)(OC)OC=C(Cl)Cl,inactive
6,CC(C)N(C(=O)COc1nnc(C(F)(F)F)s1)c1ccc(F)cc1,inactive
7,O=C1c2ccccc2C(=O)N1SC(Cl)(Cl)Cl,inactive
8,Clc1ccccc1-c1nnc(-c2ccccc2Cl)nn1,inactive
9,C[C@H]1[C@H](c2ccc(Cl)cc2)SC(=O)N1C(=O)NC1CCCCC1,inactive
10,CN1CSC(=S)N(C)C1,inactive
11,Oc1ccc(Cl)cc1Cc1ccccc1,inactive
12,COC(=O)c1ccccc1S(=O)(=O)NC(=O)Nc1nc(C)nc(OC)n1,inactive
13,O=[N+]([O-])/N=C1\NCCN1Cc1ccc(Cl)nc1,inactive
14,CCOc1nc(NC)nc(NC(=O)NS(=O)(=O)c2ccccc2C(=O)OC)n1,inactive
15,O=C(NC(=O)c1c(F)cccc1F)Nc1ccc(OC(F)(F)C(F)OC(F)(F)F)c(Cl)c1 (stereo not given),inactive
16,O=C(O)COc1ccc(Cl)cc1Cl,inactive
17,CCCN(CCC)c1c([N+](=O)[O-])cc(C(F)(F)F)cc1[N+](=O)[O-],inactive
18,O=S1OCC2C(CO1)C1(Cl)C(Cl)=C(Cl)C2(Cl)C1(Cl)Cl (stereo not given),inactive
19,CCC(C)(NC(=O)c1cc(Cl)c(C)c(Cl)c1)C(=O)CCl (stereo not given),inactive
20,C#CCN1C(=O)COc2cc(F)c(N3C(=O)C4=C(CCCC4)C3=O)cc21,inactive

row,SMILES,outcome
1,CC1(C)C(C=C(Cl)Cl)C1C(=O)OC(C#N)c1ccc(F)c(Oc2ccccc2)c1 (stereo not given),inactive
2,CCCN(CCOc1c(Cl)cc(Cl)cc1Cl)C(=O)n1ccnc1,inactive
3,CCC(C)(C)C(=O)OC1=C(c2ccc(Cl)cc2Cl)C(=O)OC12CCCCC2,inactive
4,CNC(=O)/C=C(\C)OP(=O)(OC)OC,inactive
5,CCC(C)Nc1c([N+](=O)[O-])cc(C(C)(C)C)cc1[N+](=O)[O-] (stereo not given),inactive
6,CC[C@H](C)[C@H]1O[C@]2(C=C[C@@H]1C)C[C@@H]1C[C@@H](C/C=C(\C)[C@@H](O[C@H]3C[C@H](OC)[C@@H](O[C@H]4C[C@H](OC)[C@@H](O)[C@H](C)O4)[C@H](C)O3)[C@@H](C)/C=C/C=C3\CO[C@@H]4[C@H](O)C(C)=C[C@@H](C(=O)O1)[C@]34O)O2 (tested in a mixture with another compound),inactive
7,CCN(CC)C(=O)SCc1ccc(Cl)cc1,inactive
8,OCCOc1ccccc1,inactive
9,CNC(=O)Oc1ccccc1OC(C)C,inactive
10,O=C(O)CCCOc1ccc(Cl)cc1Cl,inactive
11,CCS(=O)(=O)c1cccnc1S(=O)(=O)NC(=O)Nc1nc(OC)cc(OC)n1,inactive
12,Cc1[nH]c(=O)n(C(C)(C)C)c(=O)c1Cl,inactive
13,CC(C)(C)C(O)C(Oc1ccc(Cl)cc1)n1cncn1 (stereo not given),inactive
14,ClC1C(Cl)C(Cl)C(Cl)C(Cl)C1Cl (stereo not given),inactive
15,CCOCN(C(=O)CCl)c1c(C)cccc1CC,inactive
16,COC(=O)c1ccccc1CS(=O)(=O)NC(=O)Nc1nc(OC)cc(OC)n1,inactive
17,CC(C)(C)C(O)/C(=C\c1ccc(Cl)cc1Cl)n1cncn1 (stereo not given),inactive
18,COc1cc(OC)nc(NC(=O)NS(=O)(=O)c2cc(NC=O)ccc2C(=O)N(C)C)n1,inactive
19,CCc1ccc(C(=O)NN(C(=O)c2cc(C)cc(C)c2)C(C)(C)C)cc1,inactive
20,CC(C)OC(=O)Nc1cccc(Cl)c1,inactive
